Measured values published in PubChem BioAssay (NCI).
This is part of a sample that, as a whole, favours compounds with a hit. Of some 79,000 tested, about 15% had one in any assay. Unmarked numbers belong to inactive results. Active and inactive are the calls of the source. Rule as the data show it: active = growth inhibition above about 70%; inactive = the rest.

Key:
[1] = NCI Yeast Anticancer Drug Screen. Data for the rad50 strain (AID 155);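 also: 0% = growth of vehicle-only cultures of the same strain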; conditions: S. cerevisiae rad50 strain growth inhibition, active compounds read high
How it was run: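 Compounds were tested on a yeast strain with an engineered DNA damage repair alteration; the reported value is growth inhibition normalised to vehicle treatment.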

[2] = NCI Yeast Anticancer Drug Screen. Data for the mec2-1 strain (AID 157); conditions: S. cerevisiae mec2-1 strain, active compounds read high
How it was run: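 Using mec2-1 yeast: add compound, measure growth, express inhibition versus vehicle-treated cultures.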

[3] = NCI Yeast Anticancer Drug Screen. Data for the sgs1 mgt1 strain (AID 161);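 also: 0% = growth of cultures given vehicle only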; conditions: S. cerevisiae sgs1 mgt1 strain, active compounds read high
How it was run: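 Growth of a repair-deficient yeast mutant was monitored after compound treatment and expressed as inhibition relative to vehicle-treated cultures.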

[4] = NCI Yeast Anticancer Drug Screen. Data for the cln2 rad14 strain (AID 165);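 also: 0% = growth equal to vehicle treated cultures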; conditions: S. cerevisiae cln2 rad14 strain, active compounds read high
How it was run: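 Yeast strain cln2 rad14, bearing defects in cell cycle control and DNA repair, serves as the test system; values reflect growth inhibition compared with vehicle.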

[5] = NCI Yeast Anticancer Drug Screen. Data for the bub3 strain (AID 167); conditions: S. cerevisiae bub3 mutant strain, active compounds read high
How it was run: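 Growth of a checkpoint-deficient yeast mutant is measured after compound exposure. Values represent inhibition relative to vehicle.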

[6] = NCI Yeast Anticancer Drug Screen. Data for the mlh1 rad18 strain (AID 175); conditions: S. cerevisiae mlh1 rad18 strain growth inhibition, active compounds read high
How it was run: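 Steps: expose repair-defective yeast to compound; measure growth; express inhibition against vehicle-treated controls.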

[7] = at 5.0 µM (retest, dose inferred, filed as 0.5)
[8] = at 50.0 µM (retest, dose inferred, filed as 5.0)

| Compound | growth inhibition [1, 7] | growth inhibition [1, 8] | growth inhibition ([1]; at 50.0 µM) | growth inhibition [2, 7] | growth inhibition [2, 8] | growth inhibition ([2]; at 50.0 µM) | growth inhibition [3, 7] | growth inhibition ([3]; at 50.0 µM) | growth inhibition [4, 7] | growth inhibition [4, 8] | growth inhibition ([4]; at 50.0 µM) | growth inhibition [5, 7] | growth inhibition [5, 8] | growth inhibition ([5]; at 50.0 µM) | growth inhibition [6, 7] | growth inhibition [6, 8] | growth inhibition ([6]; at 50.0 µM) | growth inhibition [3, 8] |
| --- | --- | --- | --- | --- | --- | --- | --- | --- | --- | --- | --- | --- | --- | --- | --- | --- | --- | --- |
| CC1CC(c2ccccc2)CC(C)N1c1ccc2ccccc2c1 (stereo not given) | 9% | 82% (active) | 77.8% (active) | 13% | 74% (active) | 69.3% | 1% | 77% (active) | 5% | 61% | 36.4% | 0% | 65% | 93.7% (active) | 2% | 84% (active) | 93.3% (active) | – |
| Cc1cccc(Nc2c3c(nc4ccccc24)CCCCC3)c1 | 0% | 89% (active) | 90% (active) | -2% | 79% (active) | 28.1% | -2% | 86.8% (active) | – | – | – | -1% | 92% (active) | 27.1% | -5% | 83% (active) | 93.2% (active) | 85% (active) |
| O=C(Cc1ccc2c(c1)OCO2)c1ccc(O)cc1O | 6% | 84% (active) | 97.4% (active) | 1% | 93% (active) | 98.4% (active) | – | – | 6% | 84% (active) | 96.1% (active) | 10% | 90% (active) | 97.2% (active) | 5% | 88% (active) | 96.5% (active) | – |
| N[C@H](C(=O)O)[C@@H]1CC(Cl)=NO1 | 63% | 97% (active) | 83.7% (active) | 98% (active) | 96% (active) | 89.8% (active) | 59% | 84.5% (active) | 68% | 96% (active) | 85.2% (active) | 68% | 97% (active) | 88.5% (active) | 86% (active) | 97% (active) | 84.8% (active) | 96% (active) |
| COc1ccc(/C=C/c2c[n+]([O-])ccc2[N+](=O)[O-])cc1 | 14% | 95% (active) | 77% (active) | 18% | 97% (active) | 72.2% (active) | 37% | 63.9% | 12% | 95% (active) | 38.4% | – | – | – | 46% | 96% (active) | 98% (active) | 96% (active) |
| CN(Cc1cnc2nc(N)nc(N)c2n1)c1ccc(C(=O)NC(CCC(=O)O)C(=O)O)cc1 (stereo not given) | 2% | 5% | 37.2% | -16% | 79% (active) | 88% (active) | 9% | 45.8% | 0% | -10% | 1.4% | – | – | – | -19% | -9% | 25.1% | 53% |
| CC(C(=O)O)c1cn(Cc2ccccc2)c2ccccc12 (stereo not given) | -2% | 61% | 4.65% | 6% | 58% | 43.2% | -28% | 31.4% | – | – | – | 21% | 80% (active) | -43.8% | 6% | 34% | 38.9% | 36% |
| O=C(O)C1C(C(=O)O)C23CC2(C(=O)O)C2(C(=O)O)CCC3=C3CCCC312 (stereo not given) | 3% | 100% (active) | 51.3% | -1% | 99% (active) | 55% | -7% | 47.8% | – | – | – | 5% | 99% (active) | 85.3% (active) | -3% | 100% (active) | 67.8% | 100% (active) |
| NC(N)=N/N=C/c1ccc([N+](=O)[O-])o1 | 11% | 22% | 66% | 4% | 13% | 49% | 3% | 70.2% (active) | – | – | – | 6% | 39% | 28.7% | 10% | 23% | 61.4% | 16% |
| CSC(SC)(C(=O)O)c1cc(-c2c(Cl)cccc2Cl)no1 | 3% | 27% | 39% | 2% | 42% | 44% | 7% | 95.5% (active) | – | – | – | 13% | 73% (active) | 51.6% | 0% | 36% | 84.4% (active) | 48% |
| Cc1ccc2c(c1)[n+]([O-])c(N)c(C#N)[n+]2[O-] | 0% | 97% (active) | 68.5% | -22% | 98% (active) | 25.8% | -16% | 36.3% | -26% | 98% (active) | 15.8% | – | – | – | -48% | 96% (active) | 62.4% | 97% (active) |
| CCCCCC(=O)/C=C/c1ccc(C)cc1 | -155% | -162% | 82.6% (active) | -47% | -59% | 56.9% | -60% | 83% (active) | -59% | -80% | 75% (active) | – | – | – | -123% | -131% | 81.7% (active) | -65% |
| N#CC(C#N)=C1CCC(CC2CCCCC2)CC1 (stereo not given) | -117% | 96% (active) | 98.6% (active) | -49% | 96% (active) | 98.6% (active) | – | – | -56% | 97% (active) | 98.5% (active) | -58% | 97% (active) | 98% (active) | -92% | 96% (active) | 98.5% (active) | – |
| CCOC(=O)c1[nH]n(-c2ccccc2)c(=O)c1/C=N/C(=S)Nc1ccccc1OC | -7% | -3% | 0.4% | -14% | -11% | -31.6% | -5% | -18.1% | -23% | -12% | 44.6% | – | – | – | -2% | 1% | -16.2% | -3% |
| Cc1ccc2nc(C[n+]3ccc4ccccc4c3)ccc2c1 | -1% | 28% | 53.5% | -1% | 17% | 50.2% | -2% | 44.4% | – | – | – | -1% | 38% | 43% | 0% | 16% | 55.9% | 47% |
| Cc1ccc(S(=O)(=O)Nc2ccc3c(c2)Cc2cc([N+](=O)[O-])ccc2-3)cc1 | 45% | 60% | 78% (active) | 24% | 58% | 45.8% | 42% | 67.2% | 45% | 52% | 48.3% | – | – | – | 58% | 69% | 81.3% (active) | 62% |
| O=[N+]([O-])c1cc(CN(CCO)CCO)c(O)c2ncccc12 | 99% (active) | 99% (active) | 99.1% (active) | 98% (active) | 100% (active) | 94% (active) | 96% (active) | 99% (active) | 97% (active) | 99% (active) | 91.3% (active) | – | – | – | 96% (active) | 99% (active) | 97.2% (active) | 100% (active) |
| CSc1ncnc2ncn(C3OC(CO)C(O)C3O)c12 (stereo not given) | -16% | -1% | 9.65% | -15% | -2% | 3.55% | -11% | 15.2% | – | – | – | -10% | -14% | -0.75% | -7% | -21% | 12.5% | 2% |
| CNC(=O)N1N[C@H](c2ccccc2)[C@@H]1c1ccccc1 | 25% | 69% | 30.6% | 15% | 50% | 35% | 21% | 47.4% | 20% | 32% | 36.9% | – | – | – | 23% | 60% | -14.1% | 63% |
| N#CSCC(=O)c1ccc(Cl)cc1 | 43% | 61% | 89.5% (active) | 60% | 63% | 91% (active) | – | – | 83% (active) | 98% (active) | 89.5% (active) | 93% (active) | 99% (active) | 89.5% (active) | 36% | 56% | 89.5% (active) | – |
